The text below walks through data of PubChem BioAssay.

Assay [1] can be described thus: compounds binding Alexa647 anti-His antibody – biochemical, small-molecule microarray, 635 nm fluorescence, artefact control for SMM control protein annotation, primary screen (AID 1128).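 Further: score merges feature fluorescence with signal-to-noise for each printed compound spot.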 As to conditions: higher = more signal.
In assay [2] the test system is Human papillomavirus type 1a E7 protein (residues 1-88). In words: HPV1a E7 small-molecule binders, primary screen, biochemical, small-molecule microarray, residues 1-88, 635 nm (AID 1129). As to conditions: small-molecule microarray binding, fluorescence 635 nm; higher = more signal.
Assay [3] concerns the target Focal adhesion kinase 1 (Homo sapiens) (UniProt Q05397). In words: PTK2 protein binding on printed compound slides – biochemical, small-molecule microarray, 635/667 nm fluorescence, BSA, DTT, primary screen (AID 1130).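 Further: composite of spot emission at 667 nm and signal to noise over triplicate slides.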 As to conditions: 635 nm fluorescence, higher = more signal.
In assay [4] the test system is Fibrinogen (Alexa647-labelled). In words: Alexa647-fibrinogen binding to printed small molecules – biochemical, small-molecule microarray, 635/667 nm fluorescence, artefact control for SMM control-protein annotation, profiling panel (AID 1131).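 Further: z-score merges 667 nm fluorescence with per-spot signal-to-noise over triplicate slides.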 As to conditions: fibrinogen-A647 binding fluorescence, higher = more signal.
Assay [5] has as its target Follistatin (Homo sapiens) (UniProt P19883). Kind of assay: FST protein binding to printed compounds – biochemical, small-molecule microarray, 635/667 nm fluorescence, primary screen (AID 1132). As to conditions: 635 nm fluorescence, higher = more signal.
Assay [6] deals with Fibroblast growth factor 2 (Homo sapiens) (UniProt P09038). In words: basic fibroblast growth factor binding to printed compounds – biochemical, small-molecule microarray, 635/667 nm fluorescence, primary screen (AID 1133). As to conditions: FGF2, fluorescence 635/667, higher = more signal.
Fibroblast growth factor 2 (Homo sapiens), sequence (P09038 whole entry, looked up): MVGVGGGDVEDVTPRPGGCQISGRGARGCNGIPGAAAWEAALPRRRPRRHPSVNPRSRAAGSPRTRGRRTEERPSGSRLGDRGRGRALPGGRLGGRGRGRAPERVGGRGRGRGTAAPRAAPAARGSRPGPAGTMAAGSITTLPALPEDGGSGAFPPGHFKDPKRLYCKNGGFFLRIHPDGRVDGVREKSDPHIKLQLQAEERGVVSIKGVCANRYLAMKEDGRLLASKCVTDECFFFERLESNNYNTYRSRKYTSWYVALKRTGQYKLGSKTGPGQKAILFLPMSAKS
Assay [7] in a line: JC-1 mitochondrial potential readout, lung cancer cells – cell-based, A549, JC-1 fluorescence, basal, 24 h, 100 nL, profiling panel (AID 1138).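 Further: A549 lung adenocarcinoma cells under basal conditions with no added stimulus; test concentration not given here.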 As to conditions: higher = more signal.
A further assay relates to Lefty1. In words: Lefty1 protein binding to printed compounds – biochemical, small-molecule microarray, 635/667 nm fluorescence, primary screen (AID 1139). As to conditions: fluorescence 635/667, higher = more signal.
In assay [8] the test system is wheat germ agglutinin (Triticum aestivum), Alexa647-labelled. Kind of assay: Alexa647-WGA lectin binding to printed small molecules – biochemical, small-molecule microarray, 635/667 nm fluorescence, artefact control for SMM control-protein annotation, profiling panel (AID 1140).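 Further: score merges 667 nm feature emission with signal to noise over triplicate slides.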 As to conditions: WGA-A647 binding, 635 nm fluorescence, higher = more signal.
Assay [9] addresses Luciferin 4-monooxygenase (Photinus pyralis) (UniProt P08659). In words: inhibition of purified Photinus pyralis luciferase – biochemical, luminescence, purified enzyme, 2006 set, primary screen (AID 1141).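 Further: cell-free assay with purified firefly luciferase at 100 ng per well in PBS; test concentration not given here.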 As to conditions: purified firefly luciferase, SteadyGlo luminescence, 30 min; higher = more signal, called active from +8 up or from −8 down.
Assay [10] deals with Wnt5a (protein binding on small-molecule microarray). Kind of assay: small molecules binding Wnt5a protein – biophysical, small-molecule microarray, 635/667 nm fluorescence, primary screen (AID 1142).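 Further: fluorescence read at 667 nm with signal to noise per printed feature.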 As to conditions: 635 nm fluorescence, higher = more signal.
The nature of assay [11]: ATP-based viability of Huh7 replicon cells – cell-based, CellTiter-Glo luminescence, basal, 48 h, cytotoxicity control for HCV replication inhibitor project, primary screen (AID 1143).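 Further: Huh7 hepatoma cells carrying a hepatitis C replication reporter with no stimulus; test concentration not given here.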 As to conditions: higher = more signal, called active from +8 up or from −8 down. On the technique in general: Replicon systems follow genome replication, usually without infectious particles.

Assay [12] can be described thus: Pseudomonas biofilm growth suppression – PAO1 strain, BacTiter-Glo luminescence, LB-PBS, primary screen (AID 1144). As to conditions: P. aeruginosa PAO1 biofilm, 12 h, higher = more signal.
Assay [13] can be described thus: basal CRE-LacZ reporter activity in PC12 – cell-based, unstimulated, primary screen (AID 1145). As to conditions: no forskolin, luminescence, 4.5 h, higher = more signal, called active from +8 up or from −8 down.
Assay [14] is described as follows: forskolin-driven CRE-LacZ activity in PC12 – cell-based, CRE-LacZ reporter, forskolin-stimulated, primary screen (AID 1146).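 Further: PC12 cells with 6xCRE LacZ reporter stimulated by forskolin 10 µM; beta-galactosidase reporter signal reflecting CREB driven transcription.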 As to conditions: luminescence, 4.5 h, higher = more signal, called active from +8 up or from −8 down.
Assay [15] concerns the target Streptavidin (Streptomyces avidinii) (UniProt P22629). In words: compounds binding control protein streptavidin – biophysical, small-molecule microarray, 635/667 nm fluorescence, artefact control for SMM compound annotation, primary screen (AID 1147).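 Further: signal reflects streptavidin binding to arrayed compounds as a control protein.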 As to conditions: higher = more signal.
Assay [16] can be described thus: probe aInhba binding on compound microarray – biochemical, small-molecule microarray, 635/667 nm fluorescence, primary screen (AID 1148).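 Further: score merges 667nm spot fluorescence with signal-to-noise for antibody binding to printed compounds.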 As to conditions: higher = more signal.
Assay [17] has as its target Torsin-1A (Homo sapiens) (UniProt O14656). In words: TOR1A wild-type binding on microarray – cell lysate, small-molecule microarray, lysate, 635/667 nm, primary screen (AID 1149). As to conditions: COS7 hTOR1A-WT lysate, 635 nm fluorescence, higher = more signal.
Assay [18] has the same target. In words: torsin A mutant lysate binding on microarrays – cell lysate, small-molecule microarray, COS7 lysate, 635/667 nm fluorescence, primary screen (AID 1150).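 Further: score pools 667 nm emission and signal to noise measuring lysate protein binding.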 As to conditions: COS7 hTOR1A mutant lysate, 635 nm fluorescence, higher = more signal.
The test system of assay [19] is Sonic hedgehog protein (Shh). In words: Sonic hedgehog microarray binding compounds – biochemical, small-molecule microarray, 635/667 nm fluorescence, primary screen (AID 1151).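 Further: Shh protein binding to compounds spotted on small-molecule microarray slides; score combines spot fluorescence intensity with signal-to-noise across triplicate slides.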 As to conditions: 635 nm fluorescence, higher = more signal.

Structures are written as SMILES. Activity calls are given as the source filed them. Unless noted, how the calls were made is not given here.

Focal adhesion kinase 1 (Homo sapiens), sequence (Q05397 whole entry, looked up): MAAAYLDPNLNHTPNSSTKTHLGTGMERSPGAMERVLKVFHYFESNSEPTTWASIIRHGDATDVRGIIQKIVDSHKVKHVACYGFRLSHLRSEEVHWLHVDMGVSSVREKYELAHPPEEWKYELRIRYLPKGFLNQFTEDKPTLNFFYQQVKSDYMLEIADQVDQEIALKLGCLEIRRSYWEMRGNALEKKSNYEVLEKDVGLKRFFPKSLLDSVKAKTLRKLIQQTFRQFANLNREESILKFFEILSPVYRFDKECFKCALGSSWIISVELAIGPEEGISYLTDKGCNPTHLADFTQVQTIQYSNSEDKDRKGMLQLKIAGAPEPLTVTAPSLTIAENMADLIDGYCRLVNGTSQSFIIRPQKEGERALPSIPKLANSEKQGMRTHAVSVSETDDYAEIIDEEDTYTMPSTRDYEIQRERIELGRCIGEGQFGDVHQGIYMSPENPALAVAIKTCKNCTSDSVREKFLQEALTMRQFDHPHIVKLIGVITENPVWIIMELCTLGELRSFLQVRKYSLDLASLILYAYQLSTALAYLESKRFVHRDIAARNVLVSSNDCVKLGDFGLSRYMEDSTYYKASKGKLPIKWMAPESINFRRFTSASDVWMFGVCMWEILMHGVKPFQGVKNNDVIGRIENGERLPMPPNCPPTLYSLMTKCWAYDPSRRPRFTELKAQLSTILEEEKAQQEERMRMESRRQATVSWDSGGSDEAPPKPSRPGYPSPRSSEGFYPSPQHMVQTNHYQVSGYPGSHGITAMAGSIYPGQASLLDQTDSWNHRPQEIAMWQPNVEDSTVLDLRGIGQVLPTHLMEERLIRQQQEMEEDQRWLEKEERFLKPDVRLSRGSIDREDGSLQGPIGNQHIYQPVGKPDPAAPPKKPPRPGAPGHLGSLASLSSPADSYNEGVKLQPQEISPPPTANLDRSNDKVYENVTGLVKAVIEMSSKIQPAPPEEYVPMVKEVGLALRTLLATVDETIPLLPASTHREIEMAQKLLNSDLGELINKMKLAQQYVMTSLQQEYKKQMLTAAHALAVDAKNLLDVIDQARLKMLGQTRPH
Streptavidin (Streptomyces avidinii), sequence (P22629 whole entry, looked up): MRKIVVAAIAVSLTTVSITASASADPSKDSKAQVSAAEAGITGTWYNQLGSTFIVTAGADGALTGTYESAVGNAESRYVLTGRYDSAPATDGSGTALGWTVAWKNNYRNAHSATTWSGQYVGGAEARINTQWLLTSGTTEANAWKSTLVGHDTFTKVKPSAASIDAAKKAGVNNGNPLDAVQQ
Torsin-1A (Homo sapiens), sequence (O14656 whole entry, looked up): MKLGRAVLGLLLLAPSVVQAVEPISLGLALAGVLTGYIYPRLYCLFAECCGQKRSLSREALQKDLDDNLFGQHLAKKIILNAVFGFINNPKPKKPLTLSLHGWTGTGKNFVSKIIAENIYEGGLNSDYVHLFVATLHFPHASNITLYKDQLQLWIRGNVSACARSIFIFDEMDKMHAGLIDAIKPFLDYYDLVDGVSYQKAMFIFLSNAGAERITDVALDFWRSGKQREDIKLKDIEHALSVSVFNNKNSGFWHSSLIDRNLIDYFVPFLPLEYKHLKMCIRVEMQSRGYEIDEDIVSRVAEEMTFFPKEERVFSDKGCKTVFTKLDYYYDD
Follistatin (Homo sapiens), sequence (P19883 whole entry, looked up): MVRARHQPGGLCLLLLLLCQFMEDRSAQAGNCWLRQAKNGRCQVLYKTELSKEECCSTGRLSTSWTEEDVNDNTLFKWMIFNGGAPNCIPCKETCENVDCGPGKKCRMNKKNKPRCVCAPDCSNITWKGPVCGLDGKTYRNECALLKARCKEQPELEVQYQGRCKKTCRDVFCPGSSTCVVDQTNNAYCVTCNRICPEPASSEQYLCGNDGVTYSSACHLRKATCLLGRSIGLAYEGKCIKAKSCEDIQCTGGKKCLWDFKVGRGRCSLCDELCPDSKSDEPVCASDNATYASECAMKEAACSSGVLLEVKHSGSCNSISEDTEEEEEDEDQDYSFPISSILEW
Luciferin 4-monooxygenase (Photinus pyralis), sequence (P08659 whole entry, looked up): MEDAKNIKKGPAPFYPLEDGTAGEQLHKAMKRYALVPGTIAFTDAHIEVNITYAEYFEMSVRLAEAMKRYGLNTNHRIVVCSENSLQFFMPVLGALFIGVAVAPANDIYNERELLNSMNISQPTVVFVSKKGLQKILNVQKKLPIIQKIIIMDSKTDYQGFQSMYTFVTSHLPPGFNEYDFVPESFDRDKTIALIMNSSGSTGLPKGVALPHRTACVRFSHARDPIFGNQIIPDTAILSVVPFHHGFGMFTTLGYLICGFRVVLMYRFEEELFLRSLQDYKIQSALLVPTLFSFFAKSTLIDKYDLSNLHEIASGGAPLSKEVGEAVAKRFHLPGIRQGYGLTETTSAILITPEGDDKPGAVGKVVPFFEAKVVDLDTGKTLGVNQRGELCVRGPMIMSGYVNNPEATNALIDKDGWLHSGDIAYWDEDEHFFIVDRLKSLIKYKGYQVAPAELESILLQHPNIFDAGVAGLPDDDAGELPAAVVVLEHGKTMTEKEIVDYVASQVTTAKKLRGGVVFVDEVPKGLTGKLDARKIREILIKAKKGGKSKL

As for `COCCOC(=O)N1C(=O)[C@@]2(c3cc(C#CC4=CCCCC4)ccc31)[C@H](c1ccc(O)cc1)N1[C@H](c3ccccc3)[C@H](c3ccccc3)OC(=O)[C@H]1[C@@H]2C(=O)Nc1nc2ccccc2s1`, the composite z-score in assay [1] is 0.494; in [2], 1.21; in [3] it was 0.822; in assay [4] it was 0.93; in [5] it was 0.862; in assay [6] it was 1.08. Besides, the composite z-score in the assay on Lefty1 was found to be 1.52; in assay [8] it was 0.657; in assay [10] it was 0.365; in [15], 1.18; in assay [16] it was 0.52; with Torsin-1A (Homo sapiens) [17] it was 0.776. In addition, the composite z-score in the assay with Torsin-1A (Homo sapiens) [18] is 0.89; in assay [19], 1.73. Moreover, the z-score in [7] is -1.94; in assay [9], -0.946 (inactive); in [11], -0.799 (inactive); in assay [12], -0.424 (inactive); in [13], 0.476 (inactive); in assay [14], 2.17 (inactive).
With `Cc1ccc(S[C@]2(C(=O)NCc3ccccc3)CC(=O)N(C(C)C)[C@@H]2c2ccc(CO)cc2I)cc1`, the composite z-score in [1] is 0.257; in assay [2] it was -0.0754; in assay [3], -0.19; in [4], -0.956; in assay [5], -0.289; in assay [6], -1.04. Further, the composite z-score is -1.17 in the assay with Lefty1; -0.0961 in assay [8]; 0.292 in [10]; -0.505 in [15]; 0.0028 in [16]; -0.0397 in the assay with Torsin-1A (Homo sapiens) [17]. For the same compound, the composite z-score was -0.609 with Torsin-1A (Homo sapiens) [18] and -1.37 in [19]. For the same compound, the z-score in assay [7] is -0.224; in assay [9], 0.667 (inactive); in assay [11], -1.11 (inactive); in assay [12], 0.201 (inactive); in assay [13] it was 0.208 (inactive); in assay [14] it was 1.95 (inactive).
As for `C[C@]12C(=O)N(CCCCCCO)[C@@H]3C(=O)N(c4ccc(Cl)cc4)CC=CC31O[C@@H]1/C=C\CCCOC(=O)C12` (stereo not given in full), the composite z-score in [1] is 0.0039; in assay [2], -0.401; in assay [3] it was 0.657; in assay [4], -2.42; in [5] it was -0.448; in assay [6], -1.12. The composite z-score is -0.408 with Lefty1; 0.608 in assay [8]; -0.143 in assay [10]; -0.781 in [15]; -0.104 in assay [16]; -1.38 in the assay with Torsin-1A (Homo sapiens) [17]. In addition, the composite z-score in the assay with Torsin-1A (Homo sapiens) [18] is -0.825; in assay [19] it was 0.128. Besides, the z-score is 0.846 in assay [7]; -1.64 (inactive) in [9]; -0.0337 (inactive) in [11]; -1.5 (inactive) in assay [12]; 0.0686 (inactive) in [13]; -0.475 (inactive) in [14].
Turning to `CN1C(=O)[C@@]2(CCS(=O)(=O)c3ccccc3)N=C(c3ccc(OCCCO)cc3)O[C@H]2c2ccccc21`, the composite z-score stood at 3.54 in [1]; 1.26 in [2]; 0.582 in assay [3]; 0.974 in assay [4]; 1.29 in assay [5]; 0.394 in assay [6]. The composite z-score in the assay on Lefty1 is 0.358; in assay [8], 1.01; in [10] it was 0.388; in assay [15] it was 1.8; in [16], -0.0384; with Torsin-1A (Homo sapiens) [17] it was 1.55. Moreover, the composite z-score with Torsin-1A (Homo sapiens) [18] was 0.397; in [19], 0.203. The z-score was 1.15 in assay [7]; -0.899 (inactive) in [9]; -4.49 (inactive) in [11]; -0.413 (inactive) in assay [12]; 0.0918 (inactive) in assay [13]; -0.196 (inactive) in [14].
As for `O=C(CCCCCCC(=O)Nc1ccccc1)N/N=C/c1ccccc1`, the composite z-score was 0.602 in assay [1]; -0.581 in assay [2]; -0.266 in [3]; -0.876 in [4]; -0.083 in assay [5]; 0.323 in assay [6]. In addition, the composite z-score in the assay on Lefty1 is -0.251; in assay [8] it was -0.552; in assay [10], -0.343; in [15], -0.184; in [16] it was 0.0074; with Torsin-1A (Homo sapiens) [17], 0.577. In addition, the composite z-score is 0.146 with Torsin-1A (Homo sapiens) [18] and 0.0351 in [19]. In addition, the z-score in assay [7] is -0.123; in assay [9], -0.83 (inactive); in [11], 0.0796 (inactive); in assay [12] it was 0.99 (inactive); in assay [13], 5.11 (inactive); in assay [14], 0.0631 (inactive).
